B-score data for 107 molecules are collected here from PubChem BioAssay AID588675 (Johns Hopkins Ion Channel Center, 2011).

Hit rate of the full screen: of about 310,000 compounds, about 1,900 (0.61%) were called active. The sample holds actives, similar compounds and a random draw of the others, so the mix is not that of the screen.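 The calls were made as follows: active = plate-corrected calcium response at least 3 library SD above typical, normal starting fluorescence, not activating the receptor alone; inactive = the rest.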

In the experiment the target is Mas-related G-protein coupled receptor member X1 (Homo sapiens) (UniProt Q96LB2). Kind of experiment: positive allosteric modulators of MrgX1, primary screen, HEK293 cells, Fluo-4 calcium flux (AID 588675).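 Also: compound read alongside a low EC10 to EC30 dose of BAM8-22 agonist.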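 As to B-score: peak minus trough fluorescence over baseline measured at the second addition.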 The conditions noted are these: MrgX1-HEK293, Fluo-4 calcium flux, FDSS, at 10 µM; active compounds read high.
Mas-related G-protein coupled receptor member X1 (Homo sapiens), sequence (Q96LB2 whole entry, looked up): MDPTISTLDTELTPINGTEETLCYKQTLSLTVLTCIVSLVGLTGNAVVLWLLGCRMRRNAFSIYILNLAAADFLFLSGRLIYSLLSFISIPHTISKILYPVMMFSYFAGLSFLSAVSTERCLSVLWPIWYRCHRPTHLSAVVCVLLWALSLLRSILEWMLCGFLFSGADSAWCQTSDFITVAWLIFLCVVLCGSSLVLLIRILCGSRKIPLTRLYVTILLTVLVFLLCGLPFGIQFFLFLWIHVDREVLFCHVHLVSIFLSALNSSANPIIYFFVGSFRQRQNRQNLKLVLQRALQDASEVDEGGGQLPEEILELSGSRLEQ
On to `O=C(O)CCn1cc(/C=C/C(=O)c2ccc(Cl)cc2)c(-c2cccc(Br)c2)n1`, for which the B-score entry was “inactive”.
The value for `CCCCNS(=O)(=O)c1ccc(S(=O)(=O)n2cnc3ccccc32)cc1` was “inactive”.
The value for `O=C(/C=C/c1ccc(F)cc1)NC(=S)NNC(=O)c1cccnc1` was “inactive”.
Take `C/C(=N\NC(=S)Nc1ccc(C)cc1)c1cc2ccccc2o1`: the B-score entry was “inactive”.
The value for `CS(=O)(=O)C1=NN2C(=N)/C(=C\c3ccc(OCCOc4ccccc4)cc3)C(=O)N=C2S1` was “inactive”; that for `CCCCOP(=O)(c1ccc(N(C)C)cc1)C(O)c1cc(OC)ccc1OC` (configuration not stated) was “inactive”; that for `O=C(NCc1ccccc1)C1=C[C@@H](C2CCCCC2)C[C@@H](OCc2ccc(CO)cc2)O1` was “inactive”.
The value for `COc1cccc(CN(C)CC(O)COC(c2ccccc2)c2ccccc2C)c1` (configuration not stated) was “inactive”; that for `O=C(Nc1nnc(-c2ccccc2F)s1)c1ccccc1F` was “inactive”; that for `O=C(Nc1ccccc1N1CCOCC1)c1csc2c1CCCC2` was 12 (active).
In the case of `COc1ccc(C(=O)/C=C/c2ccc(-c3ccccc3)cc2)cc1CSCC(=O)O`, the B-score result is “inactive”.
In the case of `COc1ccccc1CNC(=O)C1CCN(S(=O)(=O)c2ccc3c(c2)OCCO3)CC1` it was “inactive”; in that of `Cc1cccc(Cn2cnc3c(N)c(C)c(C)cc32)c1`, 9.78 (active); in that of `Cc1cc(C(=O)N2CCC(C(=O)O)CC2)c(C(F)(F)F)o1`, “inactive”.
`COc1ccc(CCNS(=O)(=O)c2cccc3cccnc23)cc1OC`: the B-score result was “inactive”.
In the case of `O=C1CCCCN1CCCC(=O)N1CCCC(Nc2ccc(F)cc2)C1` (configuration not stated) it was “inactive”; in that of `Nc1ccc(Oc2ccc(Cl)cc2)cc1`, 6.95 (active).
In the case of `O=C(Cc1ccccc1)N1N=C(c2ccncc2)CC1(O)C(F)(F)F` (configuration not stated) it was “inactive”; in that of `Cc1ccc(S(=O)(=O)N2[C@@H](c3cccc(Cl)c3)C(C(=O)O)=CC[C@H]2c2ccc(Cl)c(Cl)c2)cc1`, “inactive”; in that of `CCCC1C(=O)N2C(N(C)C)=Nc3ccc(C)cc3N2C1=O` (configuration not stated), “inactive”.
The value for `Cc1cccc(C(=O)OCC(=O)Nc2ccc(F)cc2)c1` was “inactive”; that for `CCN(CC)C(=O)CC1(c2ccccc2OC)CCOC(C(C)C)C1` (configuration not stated) was “inactive”; that for `Cc1ccc(NC(=O)Nc2ccc3oc(C)nc3c2)cc1` was “inactive”.
Turning to `COc1ccc(C2SCCN2S(=O)(=O)c2ccccc2)cc1OC` (configuration not stated), the B-score is 7.25 (active).
In the case of `O=C(c1cc2c(s1)CCC2)N1CCN(c2ccccc2)CC1` it was “inactive”.
In the case of `CC(Oc1ccc2ccccc2c1)C(=O)NNC(=S)NC(=O)c1ccco1` (configuration not stated) it was “inactive”.
The value for `COc1cc(S(=O)(=O)N(Cc2cccs2)C2CC2)ccc1-n1cnnn1` was “inactive”; that for `Cc1nnc(SCC(=O)NC(=O)NC2CCCC2)n1N` was “inactive”; that for `CCOC(=O)N1CCN(C(=O)COCc2cc(-c3ccc4c(c3)OCO4)on2)CC1` was 6.93 (active).
For the molecule `COCCNC(=O)c1ccc2nc(Cc3ccc(OC)c(OC)c3)oc2c1`, the B-score result is “inactive”.
Consider `CCC1=C(OC(=O)N(CC)CC)N2C(=O)OC(=NCC3CC3)[C@]2(C)[C@H]2C1=CC[C@H]1C(=O)N(CC(=O)OC)C(=O)[C@H]12`, for which the B-score entry is “inactive”.
Regarding `CC(C)(Oc1ccc(C2CC2(Cl)Cl)cc1)C(=O)O` (configuration not stated), the B-score result is “inactive”.
In the case of `Cc1cc(C)cc(Oc2nc3c(C)cccn3c(=O)c2/C=C(\C#N)C(=O)NC2CCS(=O)(=O)C2)c1` (configuration not stated) it was “inactive”; in that of `Cc1c(CC(=O)NCCCCCC(=O)O)c(=O)oc2cc3occ(-c4ccccc4)c3cc12`, “inactive”; in that of `Cc1c(C(=O)N2CCCc3ccccc32)sc2nc(-c3ccccc3)cn12`, 10.8 (active).
In the case of `O=S(=O)(Nc1ccc(Oc2ncccn2)c(Cl)c1)c1ccc(F)cc1` it was “inactive”.
For the molecule `COc1ccc(C2(C)NC(=O)N(CC(=O)c3ccc4c(c3)OCO4)C2=O)cc1` (configuration not stated), the B-score result is “inactive”.
The value for `CCCCn1c(N)c(N(CCOC)C(=O)COc2c(C)cccc2C)c(=O)[nH]c1=O` was “inactive”.
The value for `C/C(=N\Nc1ncc(Cl)cc1Cl)c1ccc(S(=O)(=O)NCc2ccco2)cc1` was “inactive”; that for `Cc1ccc2c(C)c(C(=O)N(C)CCC3CCCCO3)oc2c1C` (configuration not stated) was 11.2 (active); that for `CCOC(=O)Cc1csc(NC(=O)CN(C)S(=O)(=O)c2ccc3c(c2)CCC(=O)N3)n1` was “inactive”.
Turning to `CN1C(C)(C)CC(NC(=O)CCC(=O)NC2CC(C)(C)N(C)C(C)(C)C2)CC1(C)C`, the B-score entry was “inactive”.
The value for `O=C(Nc1nc2c(F)cc(F)cc2s1)C1COc2ccccc2O1` (configuration not stated) was 9.52 (active).
With `CSc1ccc(CN2C(=O)NC3(CCCCCC3)C2=O)cc1`, the B-score result was “inactive”.
The value for `COc1cc(/C=C(\C#N)c2nc3c(s2)CC(C)CC3)ccc1O` (configuration not stated) was 15.1 (active); that for `COc1ccc(-c2cc(C(F)(F)F)nc(S(C)(=O)=O)n2)cc1OC` was 8.21 (active); that for `Cc1ccc(CN(Cc2cccnc2)C(=S)Nc2cccc(Cl)c2C)cc1` was “inactive”.
The value for `CC(C)(C)c1nc2ccccc2c(=O)n1N1C(=O)c2ccccc2C1=O` was “inactive”; that for `CC(=O)Nc1ccc(Nc2c([N+](=O)[O-])cc(S(C)(=O)=O)cc2[N+](=O)[O-])cc1` was “inactive”; that for `Cc1coc2c(O)cc3c(c12)OC1(N2CCCCC2)C(=O)NCCCC31` (configuration not stated) was “inactive”.
The value for `CCOc1ccc(NC(=O)CCS(=O)(=O)c2ccc3c(c2)CCCN3C(=O)CC)cc1` was “inactive”; that for `Cc1ccc(S(=O)(=O)N2[C@@H](c3ccccc3F)C(C(=O)O)=CC[C@H]2c2ccc(Cl)cc2)cc1` was 15.6 (active).
For the molecule `CCOCc1nnc(NC(=O)CCS(=O)(=O)Cc2ccccc2)s1`, the B-score entry is “inactive”.
For the molecule `COc1cccc(OC)c1C(=O)Nc1sc2c(c1C(N)=O)CCCC2`, the B-score result was “inactive”.
The value for `CCC1=NN2C(=N)/C(=C/c3cc(C)n(-c4ccccc4)c3C)C(=O)N=C2S1` was “inactive”; that for `CCC(=O)NC(=Nc1nc2ccccc2s1)NC(=O)CC` was “inactive”; that for `Cc1ccc2c(c1)c1ncn(CCC3=CCCCC3)c(=O)c1n2C` was “inactive”.
Turning to `Cc1ccc(Oc2nc3ccccc3n3c(C)nnc23)cc1`, the B-score entry is “inactive”.
The value for `CC(C)(C)NC(=O)COC(=O)c1cc(Cl)ccc1[N+](=O)[O-]` was “inactive”.
The value for `Cc1ccc(-c2nn(C(C)(C)C)c3ncnc(N)c23)cc1` was “inactive”; that for `Cc1nonc1C1CCCN1Cc1nc(-c2ccc(F)cc2F)oc1C` (configuration not stated) was 7.14 (active); that for `Cn1c(S(=O)(=O)O)nc2ccccc21` was “inactive”.
The value for `CNCC(O)c1ccc(O)c(O)c1` (configuration not stated) was “inactive”; that for `COc1ccc(S(=O)(=O)N2CCCC(C(=O)NCCCn3ccnc3)C2)cc1OC` (configuration not stated) was “inactive”; that for `COc1ccc(OC)c(-c2c(=O)n(OCc3ccccc3Br)c3ccccc3[n+]2[O-])c1` was “inactive”.
In the case of `CCOc1ccc(NC(=O)N2CC=C(n3c(=O)[nH]c4ccccc43)CC2)cc1`, the B-score was 7.16 (active).
The value for `Oc1ccc(C2Nc3cccc4cccc(c34)N2)cc1` was “inactive”.
In the case of `Brc1ccccc1C1Nc2cccc3cccc(c23)N1` it was 11.9 (active).
As to `Cc1ccc(C)c(N2CCN(S(=O)(=O)c3c(C)[nH]c(C)c3C(=O)N3CCCC3)CC2)c1`, the B-score result was “inactive”.
As for `Cc1coc2cc3oc(=O)c(CCC(=O)O)c(C)c3cc12`, the B-score result is “inactive”.
In the case of `O=C(c1cccc([N+](=O)[O-])c1)N1CCN(C(=O)c2ccco2)CC1` it was “inactive”; in that of `CN1CCN(CCC(=O)N/N=C/C=C2\N(C)c3ccccc3C2(C)C)CC1`, “inactive”.
The value for `CCS(=O)(=O)C1=NSC2=NC(=O)/C(=C\c3ccc(OS(=O)(=O)c4ccccc4)cc3)C(=N)N21` was 24.2 (active); that for `CS(=O)(=O)Nc1ccc(C(=O)N2CCCC2)cc1` was “inactive”; that for `CCC(=O)Nc1nc(C)c(C(=O)Nc2cccc(Cl)c2)s1` was “inactive”.
The value for `Cc1ccccc1-n1nc(SCC(=O)O)sc1=S` was “inactive”.
In the case of `CC[C@@H](C)[C@@H](C(=O)N1CCN(C(=O)OC(C)(C)C)CC1)n1cc(CCC(=O)O)nn1`, the B-score entry was “inactive”.
The value for `CCOC(=O)c1ccc(-c2ccc(C(=O)Nc3cccnc3)o2)cc1` was “inactive”; that for `Cc1nccn1CCC1CCCCN1C(=O)CCc1nnc(-c2ccsc2)o1` (configuration not stated) was “inactive”.
On to `COc1ccccc1CNS(=O)(=O)c1c(C)[nH]c(C)c1C(=O)N1CCCCC1`, for which the B-score result is “inactive”.
The value for `NC(=O)c1ccc(Nc2ccc3nonc3c2[N+](=O)[O-])cc1` was “inactive”.
In the case of `COc1ccccc1NC(=O)N1CCCC1C(=O)NCc1cccs1` (configuration not stated) it was “inactive”; in that of `Cc1occc1C(=O)Nc1nnc(-c2ccncc2)s1`, 7.38 (active).
The value for `CCCN(CCC)C(=O)C1c2ccccc2Oc2ccccc21` was “inactive”; that for `Cc1cc(C(=O)Nc2ccccc2N2CCOCC2)c2ccccc2n1` was “inactive”.
`COC(=O)c1ccc(/C=N/N2C(C)CCCC2C)cc1` (configuration not stated): the B-score is 6.7 (active).
The value for `CCOCc1nnc(NC(=O)CCC2CCCCC2)s1` was 7.99 (active); that for `Cc1ccc(NS(=O)(=O)c2cn(C)c(=O)n(C)c2=O)c(C)c1` was “inactive”; that for `Cc1[nH]n(-c2cccc(Cl)c2)c(=O)c1/C=N/n1c(C)nc2ccccc2c1=O` was “inactive”.
In the case of `CC1CCN(CCCNC(=O)CN2C(=O)CSc3ccc(S(=O)(=O)N4CCCCC4)cc32)CC1`, the B-score entry is “inactive”.
In the case of `O=C(NCC(=O)N1CCCC(C(F)(F)F)C1)c1ccccc1F` (configuration not stated) it was “inactive”; in that of `O=C(N/N=C/c1cc2c(cc1Br)OCO2)C1COc2ccccc2O1` (configuration not stated), “inactive”.
Turning to `Cc1cccc(C)c1NC(=S)N(Cc1cccnc1)Cc1ccccc1Cl`, the B-score was 10.5 (active).
`COc1cccc(Oc2ccc(N)cc2)c1`: the B-score result is “inactive”.
In the case of `O=C(CNC(=O)c1ccc(F)cc1)c1ccccc1` it was “inactive”; in that of `Cc1ccc2nc(Nc3ccccc3)cc(C)c2c1`, 14 (active).
`Fc1ccccc1COc1cccc2cccnc12`: the B-score entry is “inactive”.
Take `Cc1ccc(NS(=O)(=O)c2ccc3c(c2)oc(=O)n3C)c(C)c1`: the B-score entry was “inactive”.
The value for `CC(C)(C)NC(=O)CSc1nnc(NC(=O)CCc2ccccc2)s1` was “inactive”; that for `Cc1ccc2c(=O)oc(N(C)C)nc2c1` was “inactive”.
In the case of `COc1cc(OC)c(-n2c(C)cc(C=O)c2C)cc1Cl` it was 9.68 (active).
In the case of `COC(=O)[C@]1(S(=O)(=O)c2ccccc2)C[C@@H]2ON=C(c3ccc(OC)cc3)[C@@H]2C1` it was “inactive”; in that of `CCN(CC(=O)Nc1c(F)cccc1F)C(=O)c1ccc(Sc2nncn2C)c([N+](=O)[O-])c1`, “inactive”.
As to `CCS(=O)(=O)C1=NSC2=NC(=O)/C(=C\c3cc(C)n(-c4cccc(OC)c4)c3C)C(=N)N21`, the B-score was 10.5 (active).
The value for `Brc1ccc(C2=CC(c3ccco3)n3ncnc3N2)cc1` (configuration not stated) was “inactive”.
The value for `CC1CCCC(C)N1/N=C/c1ccccc1OC(F)F` (configuration not stated) was “inactive”.
The value for `O=C(c1cccc(S(=O)(=O)Nc2ccccc2Cl)c1)N1CCN(C(=O)c2ccco2)CC1` was 10.7 (active).
